Source: PubChem (several laboratories)
PKD1 kinase inh: inhibitors of human PKD1 kinase. Q15139. PKD1 kinase fluorescence polarization assay. inhibition, % (test concentration not listed). 200,000 tested, 0.056% active
GRK2 aptamer HTS: inhibitors of human GRK2 displacing RNA aptamer; P25098; bead flow cytometry, FAM-aptamer displacement from GRK2; inhibition of aptamer binding, % at 10 µM; 330,000 tested, 0.59% active;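 active means inhibition of aptamer binding above 40%, roughly 3 SD of noise, on plates passing a quality check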;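 further: median bead fluorescence of bound FAM aptamer so fluorescent compounds give negative values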
DSG3 Ab inh: blocks pemphigus antibody binding to human desmoglein-3; P32926; DSG3-coupled beads, scFv-anti-DSG3-GFP binding, flow cytometry; stronger effect = lower value; binding (percent of control), % at 10 µM; 310,000 tested, 0.48% active; AID 588358;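 active means binding more than 3 SD below its plate's average and above zero; inconclusive means below that plate limit but binding exactly zero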;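 further: hits lower antibody fragment binding to DSG3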
LANA-H2B inh: blocks KSHV LANA binding to histone H2A/H2B. inhibition, % (no concentration beside the values). cell-free LANA-H2A/H2B peptide, fluorescence polarization. Q9QR71. 320,000 tested, 0.6% active; in the data active means inhibition mostly above about 10%, no sharp cut-off; inactive means mostly below about 6.7%
VLA-4 inh: inhibition in a human VLA-4 binding assay; P13612; VLA-4 expressing cells, ligand binding flow cytometry; inhibition, % (about 7 µM as worked out from the volumes in the protocol); 330,000 tested, 0.2% active; AID 2557
Target sequence (P13612 whole entry, looked up): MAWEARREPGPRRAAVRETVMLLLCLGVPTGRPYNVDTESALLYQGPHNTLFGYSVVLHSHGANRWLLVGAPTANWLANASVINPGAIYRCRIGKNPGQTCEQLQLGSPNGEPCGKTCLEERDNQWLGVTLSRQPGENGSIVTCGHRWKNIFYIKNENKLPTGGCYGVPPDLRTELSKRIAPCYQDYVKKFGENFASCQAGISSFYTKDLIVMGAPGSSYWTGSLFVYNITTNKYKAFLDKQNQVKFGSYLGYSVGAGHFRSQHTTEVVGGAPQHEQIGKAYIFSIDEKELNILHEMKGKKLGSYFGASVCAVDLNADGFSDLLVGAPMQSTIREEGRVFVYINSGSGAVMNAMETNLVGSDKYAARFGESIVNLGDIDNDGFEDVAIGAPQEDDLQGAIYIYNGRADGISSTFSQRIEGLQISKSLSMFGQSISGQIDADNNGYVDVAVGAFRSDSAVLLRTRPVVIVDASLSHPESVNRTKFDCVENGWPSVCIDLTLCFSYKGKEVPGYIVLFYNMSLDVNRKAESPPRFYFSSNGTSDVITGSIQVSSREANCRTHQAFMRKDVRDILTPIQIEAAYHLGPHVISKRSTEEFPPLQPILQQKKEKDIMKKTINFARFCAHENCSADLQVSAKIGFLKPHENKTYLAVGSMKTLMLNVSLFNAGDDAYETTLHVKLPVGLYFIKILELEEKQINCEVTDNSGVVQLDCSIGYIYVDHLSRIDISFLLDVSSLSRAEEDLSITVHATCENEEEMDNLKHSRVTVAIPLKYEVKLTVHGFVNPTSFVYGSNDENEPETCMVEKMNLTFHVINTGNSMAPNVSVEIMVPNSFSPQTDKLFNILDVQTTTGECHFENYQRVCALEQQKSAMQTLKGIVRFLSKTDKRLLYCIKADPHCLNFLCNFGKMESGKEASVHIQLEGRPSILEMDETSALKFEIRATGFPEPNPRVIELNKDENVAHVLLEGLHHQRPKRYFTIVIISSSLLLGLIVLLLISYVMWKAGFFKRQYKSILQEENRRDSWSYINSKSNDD
HDAC3 inhib: blocks human histone deacetylase 3; inhibition, % at 8.3 µM; 320,000 tested, 0.15% active; recombinant HDAC3, fluorogenic peptide/trypsin coupled, fluorescence; O15379; in the data active means inhibition above about 26%, passing the limit was not always enough; inconclusive means no clear call, values can overlap the other calls
Numbers without * were called inactive; u = inconclusive; x = not tested or not shown; + = active, no number. Sampled rows, rich in hits. Any-hit rate of the full collection: about 1.8%. Unless noted, no stated cut-off is given here; in the data, active means inhibition above about 50%; inactive means the rest.

SMILES	PKD1 kinase inh	GRK2 aptamer HTS	DSG3 Ab inh	LANA-H2B inh	VLA-4 inh	HDAC3 inhib
O=C(c1ccco1)N1CCCC(N2CCN(c3cccc(C(F)(F)F)c3)CC2)C1 (centres undefined)	x	0	105	-2	11	6
CCC(=O)Nc1c2c(nn1-c1ccc(F)cc1)CS(=O)(=O)C2	x	0	104	2	16	3
Cc1ccc(C(=O)c2cc([N+](=O)[O-])ccc2N2CCCCC2)cc1C	-11	0	93	-4	8	10
O=C(NNS(=O)(=O)c1ccc(Br)cc1)c1cccs1	-6	0	107	17*	12	-8
C=CC[C@H](CC(=O)NCCO)C(=O)N[C@H](C)COC(=O)[C@@H](CC=C)Cc1ccc(F)cc1	x	x	x	14*	-10	2
COc1cc(/C=N/NC(=O)c2cc(O)cc(O)c2)ccc1OC(=O)c1ccccc1	x	44*	106	2	9	16
CC[N+]1(CC)CC2=Cc3c(ccc4ccccc34)C(C)C2C1 (centres undefined)	x	0	107	5	12	-10
Cc1cc(C)c(NC(=S)NC(=O)c2ccc(-c3ccccc3)cc2)c(C)c1	-1	4	41*	6	-6	-1
C=CCN1C(=O)C2(OCCCO2)c2cc(C)ccc21	x	20	111	-6	-2	-9
Cc1cc(C)cc(N(CC(=O)NC2CCCC2)S(=O)(=O)c2c(C)[nH]c(=O)[nH]c2=O)c1	x	2	87	-2	2	10
CCN1CC=C2C(C#N)=C(N)C(C#N)(C#N)C(CCc3ccccc3)C2C1 (centres undefined)	8	0	x	25*	-256	-33
CCC(C)(C)C1CCC(NC(=O)N2CCN(c3ccccc3O)CC2)CC1 (centres undefined)	x	0	95	3	-1	-3
CCN(CC)S(=O)(=O)c1ccc(C)c(NC(=O)COC(=O)[C@@H]2CCCN2C(=O)c2cccs2)c1	-3	0	101	15*	-4	6
CCCOc1ccc(C(=O)ON=C2CCN(C)CC2)cc1	-8	0	98	31*	-2	4
CCOc1cc2c(cc1OCC)C(C(=O)O)C(c1cc(Br)c(O)c(OC)c1)N(C)C2=O (centres undefined)	0	0	110	15*	-18	1
CC(C)(C)OC(=O)N[C@@H](Cc1ccccc1)c1nnc(S(=O)(=O)Cc2cccc(F)c2)o1	-1	1	x	-2	13	69*
CC(NCC(=O)Nc1ccccc1C(=O)NC1CC1)c1cccc(C(F)(F)F)c1 (centres undefined)	x	0	103	11*	0	1
COc1ccc(CC(=O)N(Cc2ccccc2)c2ccccc2)cc1S(=O)(=O)N1CCOCC1	x	0	x	16*	-16	-1
COC(=O)[C@@]12CCCN1[C@H](c1ccc(-c3cccc(Cl)c3)c(OC)c1)[C@H]1C(=O)N(C)C(=O)[C@H]12	x	0	113	1	2	5
Cc1nc(NC(=O)c2ccccc2)sc1-c1cc(C(=O)O)nn1Cc1ccccc1	x	x	100	x	x	x
COc1ccc(N(CC(=O)Nc2cccc(N(C)S(C)(=O)=O)c2)S(=O)(=O)c2ccc(C)cc2)cc1	-3	3	99	-2	-25	13
Cn1c(=O)cc(N)n(Cc2ccccc2)c1=O	-10	4	x	2	-8	5
O=C(Nc1ccc(F)c(Cl)c1)C1CC(=O)N(Cc2ccco2)C1 (centres undefined)	x	0	109	+	13	-5
Cc1ccc(NC(=O)CN2C(=O)NC3(CCCCC3C)C2=O)cc1S(=O)(=O)N1CCCCC1 (centres undefined)	x	0	109	55*	-4	3
CC(C)CCn1c(SCC(=O)NC2CC2)nc2cc(Cl)ccc2c1=O	x	0	98	-9	0	3
SMILES	PKD1 kinase inh	GRK2 aptamer HTS	DSG3 Ab inh	LANA-H2B inh	VLA-4 inh	HDAC3 inhib
Cc1ccc(NC(=O)C2CC(=O)n3c(nc4ccccc43)N2)cc1C (centres undefined)	x	2	100	16*	-23	0
CN(C#N)c1nc(N2CCOCC2)nc(N2CCOCC2)n1	-4	0	99	41*	14	-2
N#Cc1cc(Oc2ccccc2)c(-n2nnc3ccccc32)cc1C#N	5	0	95	26*	-2	2
CN(C)c1ccsc1C(=O)NNS(=O)(=O)c1ccc(Cl)cc1	x	4	107	-6	-6	7
CCOc1ccc(NC(=S)NCCCN2CCN(C3CCCCC3)CC2)cc1	-2	0	111	+	39	-1
Cc1ccc(Cn2c(SC(C)C(N)=O)nc3ccccc3c2=O)cc1 (centres undefined)	1	0	102	9	15	3
CCOC(=O)C1CCN(C(=O)COc2ccc(S(=O)(=O)N3CCOCC3)cc2C)CC1	x	1	95	1	2	0
CSCCC(NS(=O)(=O)c1ccc2ccccc2c1)C(=O)O (centres undefined)	5	0	89	28*	1	3
COc1cc2cc(CCCOC(=O)c3ccc(F)cc3)oc(=O)c2cc1OC	x	2	96	0	0	-5
O=c1[nH]cc(S(=O)(=O)N2CCN(c3ccccc3F)CC2)c(=O)[nH]1	x	x	96	x	x	x
Cc1ccc(NS(=O)(=O)c2c(C(=O)N3CCCCCC3)c(C)n(C)c2C)c(Cl)c1	x	3	101	-2	11	-11
O=C1/C(=C\c2ccco2)SC(=S)N1c1ccc(O)cc1	-10	10	98	-2	-31	1
COc1ccc(N=C2CCS(=O)(=O)c3sccc32)cc1	-5	13	99	0	2	0
CCCCCCC(=O)N(O)C1CC(=O)N(c2ccc(F)cc2)C1=O (centres undefined)	x	0	102	2	-12	79*
CC(C)(C)OC(=O)NCCCCCc1nnc(SCc2c(F)cccc2Cl)o1	x	2	120	14*	5	-1
CCCCCCn1nc(C(=O)N(CCCC)c2c(N)n(CCC)c(=O)[nH]c2=O)c2ccccc2c1=O	x	2	92	-2	-2	-2
CC(Sc1nnc(NC(=O)c2cc3ccccc3oc2=O)s1)c1ccccc1 (centres undefined)	5	0	72*	-3	16	-4
O=C(CSc1nc2ccccc2nc1N1CCCCC1)N1CCN(c2ccccc2)CC1	x	3	94	-2	15	6
CCOc1ccc(OCc2ccc(C(=O)OCc3ccccn3)o2)cc1	-4	0	40*	3	7	5
Cc1ccc(-c2c(C(=O)N/N=C/c3ccco3)nnn2-c2nonc2N)cc1	x	1	91	0	-6	-8
CN(Cc1ccccc1)C(=O)C1CCCN1S(=O)(=O)c1ccc2c(c1)n(C)c(=O)c(=O)n2C (centres undefined)	x	10	98	24*	13	-5
COc1cccc(Cn2nnc(C(=O)Nc3ccc(C)cc3)c2N)c1	-6	0	102	3	-15	-7
CCOc1ccc(OCC)c(NC(=O)CN2CCN(CC)CC2)c1	-13	3	104	3	16	1
